# According to PubChem BioAssay (Tox21):
# Unmarked numbers belong to inactive results. Results filed as inconclusive are left out. A call without a number means that no potency is given here. Calls of active or inactive are those of the source. Unless noted, the call rests on the fitted dose curve.
# What was measured:
# [1] = Nuclear factor erythroid 2-related factor 2/antioxidant responsive element (Nrf2/ARE) small molecule agonists: qHTS cell viability counter screen in human keratinocytes (AID 1919968; active means well fitted curve in the direction sought with a large enough effect in the repeat runs; an effect the other way counts as inactive or inconclusive; further: nearly all actives have a fitted effect of over 55% in size; further: potency means the concentration at half of the fitted maximal effect)
# How it was run: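 Cytotoxicity was multiplexed with the Nrf2/ARE luciferase assay in the same wells. Stably transfected HaCaT keratinocytes were treated with test compounds for 23 h at 37 C. Cell viability was then measured by CellTiter-Fluor fluorescence.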
# [2] = target: Gonadotropin-releasing hormone receptor (Homo sapiens) (UniProt P30968); assay: Human gonadotropin-releasing hormone receptor (GnRHR) small molecule agonists, calcium flux assay in GnRHR-HEK293 cells (AID 1920063); further: nearly all actives have a fitted effect of over 35% in size; further: potency means the concentration at half of the fitted maximal effect
# How it was run: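 Agonist activity was measured as intracellular calcium flux in HEK293 cells engineered to stably express human GnRHR. After dye loading for 1 hour at 37 C, compounds in DMSO were added and fluorescence was followed for 3 minutes.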
# [3] = target: KiSS-1 receptor (Homo sapiens) (UniProt Q969F8); assay: Human kisspeptin (KISS1R) small molecule agonists, calcium flux assay in KISS1R-HEK293 cells (AID 1920064; active means well fitted curve in the direction sought with a large enough effect in the repeat runs; an effect the other way counts as inactive or inconclusive)
# How it was run: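 Agonist activity is monitored as intracellular calcium rise in engineered HEK293 cells carrying human KISS1R. Cells are dye-loaded for 1 h at 37 C before compound addition, and fluorescence is recorded for 3 min.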
# [4] = G protein-coupled receptor (GPCR) small molecule agonists, calcium flux assay: HEK293 wild type cell line counter screen (AID 1920065)
# How it was run: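 Seed cells, incubate 18 h (37 C, 5% CO2); add calcium dye, 1 h at 37 C; pin-transfer compounds, ATP control or DMSO; read fluorescence 480/540 nm each second for 3 min.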
# [5] = p53 small molecule agonists, cell-based qHTS assay with human liver microsomes (AID 1963577);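 further: p53 response element beta-lactamase reporter cells with liver microsomes plus NADPH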
# How it was run: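 Reporter activation was measured by LiveBLAzer fluorescence intensity in p53RE-bla cells, which had been exposed to compounds for 16 h at 37 C alongside 0.5 mg/mL human liver microsomes and 0.5 mg/mL NADPH (final concentrations).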
# [6] = p53 small molecule agonists, cell-based qHTS assay with rat liver microsomes (AID 1963578)
# How it was run: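 Compound in DMSO added to p53RE-bla cells 5 h post-plating; rat microsomes/NADPH 0.5 mg/mL final; 16 h, 37 C; LiveBLAzer 2 h RT.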
# [7] = p53 small molecule agonists, cell-based qHTS assay with human liver microsomes: qHTS cell viability counter screen (AID 1963579); further: nearly all actives have a fitted effect of over 45% in size
# How it was run: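 HLM-supplemented (0.5 mg/mL final) and NADPH-supplemented (0.5 mg/mL final) p53RE-bla cultures, 4,000 cells per well, were dosed with compounds in DMSO for 16 h at 37 C; luminescent ATP detection (CellTiter-Glo, 30 min, room temperature) quantified surviving cells.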
# [8] = p53 small molecule agonists, cell-based qHTS assay with rat liver microsomes: qHTS cell viability counter screen (AID 1963580); further: nearly all actives have a fitted effect of over 45% in size
# How it was run: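 Counter screen for cytotoxicity under metabolic activation: rat liver microsomes and NADPH, 0.5 mg/mL final each, added with compounds to p53RE-bla HCT-116 cells; 16 h at 37 C, then ATP luminescence read.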
# [9] = p53 small molecule agonists, cell-based qHTS assay: qHTS cell viability counter screen (AID 1963581); further: nearly all actives have a fitted effect of over 45% in size
# How it was run: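 Viability was counter-screened in parallel with the p53 agonist reporter by measuring intracellular ATP luminescence in the same HCT-116 p53RE-bla wells after 16 h compound treatment at 37 C.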
# [10] = p53 small molecule agonists, cell-based qHTS assay (AID 1963582; active means well fitted activation curve with a large enough effect in the signal ratio in the repeat runs, not every such curve was filed as active; the % refers to the signal ratio)
# How it was run: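 Cells carrying a p53-responsive bla reporter are treated with test compounds for 16 h at 37 C; beta-lactamase activity is then detected with LiveBLAzer B/G FRET substrate after 2 h at room temperature.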
# [11] = cAMP Responsive Elements (CRE) small molecule agonists, cell-based qHTS assay (AID 1963590)
# How it was run: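 Cells carrying a CRE-driven beta-lactamase reporter (HEK 293T) are seeded, incubated overnight (18 h), and treated with test compounds for 3 h at 37 C; reporter activity is then detected with a FRET substrate after 2 h at room temperature.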
# [12] = cAMP Responsive Elements (CRE) small molecule antagonists, cell-based qHTS assay (AID 1963591; active means well fitted inhibition curve with a large enough effect in the signal ratio in the repeat runs, not every such curve was filed as active; the % refers to the signal ratio)
# How it was run: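 Cells (CRE-bla HEK 293T, DMEM with 10% dialyzed FBS and 25 mM HEPES) are seeded and incubated 18 h. Compounds are added with NKH477 agonist at 0.25 uM final for 3 h, then FRET substrate for 2 h.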
# [13] = target: Beta-2 adrenergic receptor (Homo sapiens) (UniProt P07550); assay: Adrenergic beta2 receptor (ADRB2) small molecule antagonists, cell-based qHTS assay (AID 1963592); further: series mostly up to about 92 µM; nearly all actives have a fitted effect of over 50% in size
# How it was run: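 Assay format: CHO-ADRB2 cells, 18-20hr seeding at 37C/5% CO2, then compound plus 1nM isoproterenol agonist mix for 0.5hr RT. Homogeneous time-resolved fluorescence cAMP detection after 1hr, expressed as 665/615 nm ratio.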
# [14] = target: Beta-2 adrenergic receptor (Homo sapiens) (UniProt P07550); assay: Adrenergic beta2 receptor (ADRB2) small molecule agonists, cell-based qHTS assay (AID 1963593);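 further: CHO cells stably overexpressing human ADRB2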
# How it was run: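 CHO cells stably over-expressing ADRB2 were plated overnight at 37C, then dosed with compounds plus a stimulation mix containing 100uM IBMX and 25uM Ro-20-1724 for 0.5hr at room temperature. cAMP was measured by HTRF competition, 1hr.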
# [15] = target: D(2) dopamine receptor (Homo sapiens) (UniProt P14416); assay: Dopamine D2 receptor (DRD2) small molecule agonists, cell-based qHTS assay (AID 1963594); further: nearly all actives have a fitted effect of over 35% in size
# How it was run: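 HEK293 cells stably expressing DRD2 were cultured 24 h at 37 C, then given Ro20-1724 (0.1 mM final) and compounds for 10 min at room temperature. NKH477 (200nM) was then added for 30 min. cAMP was read by HTRF.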
# [16] = target: D(2) dopamine receptor (Homo sapiens) (UniProt P14416); assay: Dopamine D2 receptor (DRD2) small molecule antagonists, cell-based qHTS assay (AID 1963595; active means well fitted inhibition curve with a large enough effect in the signal ratio in the repeat runs, with a control signal flat; the % refers to the signal ratio)
# How it was run: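 DRD2-HEK293; 0.1 mM Ro20-1724; cpd 10 min RT; NKH477 200 nM + quinpirole 12 nM, 30 min RT; HTRF cAMP (cAMP-d2/anti-cAMP cryptate), 665/620 nm ratio after 1 h.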
# [17] = target: 5-hydroxytryptamine receptor 2A (Homo sapiens) (UniProt P28223); assay: 5-hydroxytryptamine receptor 2A (HTR2A) small molecule antagonists, cell-based qHTS assay (AID 1963586); further: nearly all actives have a fitted effect of over 45% in size
# How it was run: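 CHO cells stably expressing human HTR2A were plated for 18 h at 37 C, then loaded with calcium dye for 1 h. Compounds were preincubated 5 min at room temperature before DOI (4 nM solution) was added. Kinetic fluorescence was read for 3 min.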
# [18] = target: 5-hydroxytryptamine receptor 2A (Homo sapiens) (UniProt P28223); assay: 5-hydroxytryptamine receptor 2A (HTR2A) small molecule agonists, cell-based qHTS assay (AID 1963587); further: nearly all actives have a fitted effect of over 30% in size
# How it was run: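 HTR2A-CHO cells, plated 18 h at 37 C/5% CO2, dye-loaded 1 h at 37 C; compounds in DMSO added by pin tool (agonist mode). Intracellular calcium flux read as kinetic fluorescence on FDSS over 2 min at 1 s intervals.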
# [19] = target: Muscarinic acetylcholine receptor M1 (Homo sapiens) (UniProt P11229); assay: Cholinergic receptor muscarinic 1 (CHRM1) small molecule antagonists, cell-based qHTS assay (AID 1963588); further: nearly all actives have a fitted effect of over 40% in size
# How it was run: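 Compounds were tested at 15 concentrations in three independent runs. Dye-loaded CHRM1-CHO cells were exposed 5 min at room temperature before stimulation by acetylcholine added at 50nM. Intracellular calcium was read kinetically on FDSS for 3 min.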
# [20] = target: Muscarinic acetylcholine receptor M1 (Homo sapiens) (UniProt P11229); assay: Cholinergic receptor muscarinic 1 (CHRM1) small molecule agonists, cell-based qHTS assay (AID 1963589); further: nearly all actives have a fitted effect of over 35% in size
# How it was run: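 Cells were plated and incubated 18 h at 37 C/5% CO2, loaded with calcium dye for 1 h at 37 C, then treated with compounds in DMSO. Fluorescence was recorded kinetically at 1 sec intervals.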
# 5-hydroxytryptamine receptor 2A (Homo sapiens), sequence (P28223 whole entry, looked up): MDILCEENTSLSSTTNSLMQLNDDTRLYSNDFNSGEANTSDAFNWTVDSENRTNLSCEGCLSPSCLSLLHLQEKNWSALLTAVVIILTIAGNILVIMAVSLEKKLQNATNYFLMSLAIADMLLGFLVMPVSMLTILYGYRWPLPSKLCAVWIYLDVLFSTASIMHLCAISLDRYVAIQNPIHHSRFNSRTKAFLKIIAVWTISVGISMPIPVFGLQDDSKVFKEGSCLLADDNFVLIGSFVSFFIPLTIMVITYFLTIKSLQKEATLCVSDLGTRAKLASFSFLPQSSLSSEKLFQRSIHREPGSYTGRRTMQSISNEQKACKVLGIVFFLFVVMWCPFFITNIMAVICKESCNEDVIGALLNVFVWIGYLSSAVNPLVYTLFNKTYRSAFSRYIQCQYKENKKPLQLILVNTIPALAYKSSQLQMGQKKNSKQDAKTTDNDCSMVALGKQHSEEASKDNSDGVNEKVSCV
# Beta-2 adrenergic receptor (Homo sapiens), sequence (P07550 whole entry, looked up): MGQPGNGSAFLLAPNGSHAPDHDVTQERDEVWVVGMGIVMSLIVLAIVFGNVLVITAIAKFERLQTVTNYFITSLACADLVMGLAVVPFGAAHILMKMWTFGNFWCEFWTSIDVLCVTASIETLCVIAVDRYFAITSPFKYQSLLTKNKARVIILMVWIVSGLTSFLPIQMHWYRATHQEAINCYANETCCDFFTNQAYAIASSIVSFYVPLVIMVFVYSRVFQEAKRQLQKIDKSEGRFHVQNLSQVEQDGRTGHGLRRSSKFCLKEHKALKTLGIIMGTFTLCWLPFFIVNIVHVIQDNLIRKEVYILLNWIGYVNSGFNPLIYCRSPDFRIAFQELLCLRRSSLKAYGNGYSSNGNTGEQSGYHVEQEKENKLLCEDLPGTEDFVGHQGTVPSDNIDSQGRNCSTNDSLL
# KiSS-1 receptor (Homo sapiens), sequence (Q969F8 whole entry, looked up): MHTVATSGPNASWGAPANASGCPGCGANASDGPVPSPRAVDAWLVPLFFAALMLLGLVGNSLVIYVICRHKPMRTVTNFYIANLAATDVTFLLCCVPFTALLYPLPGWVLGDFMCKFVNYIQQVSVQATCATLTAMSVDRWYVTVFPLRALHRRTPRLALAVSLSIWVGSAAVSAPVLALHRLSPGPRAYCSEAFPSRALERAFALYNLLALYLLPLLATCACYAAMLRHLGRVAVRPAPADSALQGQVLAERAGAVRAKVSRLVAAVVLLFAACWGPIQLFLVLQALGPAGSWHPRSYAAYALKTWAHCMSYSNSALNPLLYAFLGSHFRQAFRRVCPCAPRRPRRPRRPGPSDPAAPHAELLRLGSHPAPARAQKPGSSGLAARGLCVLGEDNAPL
# Gonadotropin-releasing hormone receptor (Homo sapiens), sequence (P30968 whole entry, looked up): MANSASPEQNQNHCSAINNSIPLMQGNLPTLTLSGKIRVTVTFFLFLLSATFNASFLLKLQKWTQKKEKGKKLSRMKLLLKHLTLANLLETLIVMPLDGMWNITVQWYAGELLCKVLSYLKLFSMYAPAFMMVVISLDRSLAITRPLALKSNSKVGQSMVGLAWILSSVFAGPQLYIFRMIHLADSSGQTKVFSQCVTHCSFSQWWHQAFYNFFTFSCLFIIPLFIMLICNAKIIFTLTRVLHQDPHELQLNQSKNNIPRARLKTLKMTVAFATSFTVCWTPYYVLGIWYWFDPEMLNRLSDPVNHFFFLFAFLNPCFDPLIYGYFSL
# Muscarinic acetylcholine receptor M1 (Homo sapiens), sequence (P11229 whole entry, looked up): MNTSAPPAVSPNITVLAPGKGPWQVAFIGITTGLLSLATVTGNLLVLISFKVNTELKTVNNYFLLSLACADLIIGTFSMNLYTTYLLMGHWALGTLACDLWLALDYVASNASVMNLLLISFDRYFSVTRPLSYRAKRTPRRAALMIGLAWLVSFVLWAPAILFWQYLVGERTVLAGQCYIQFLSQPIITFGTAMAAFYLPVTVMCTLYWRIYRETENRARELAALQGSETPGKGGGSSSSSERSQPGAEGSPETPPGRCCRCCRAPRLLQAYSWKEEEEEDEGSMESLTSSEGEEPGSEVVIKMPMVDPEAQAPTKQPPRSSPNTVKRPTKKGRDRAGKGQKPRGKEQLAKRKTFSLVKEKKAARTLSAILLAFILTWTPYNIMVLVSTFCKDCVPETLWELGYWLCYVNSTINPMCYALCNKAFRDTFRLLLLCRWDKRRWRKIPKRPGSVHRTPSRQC
# D(2) dopamine receptor (Homo sapiens), sequence (P14416 whole entry, looked up): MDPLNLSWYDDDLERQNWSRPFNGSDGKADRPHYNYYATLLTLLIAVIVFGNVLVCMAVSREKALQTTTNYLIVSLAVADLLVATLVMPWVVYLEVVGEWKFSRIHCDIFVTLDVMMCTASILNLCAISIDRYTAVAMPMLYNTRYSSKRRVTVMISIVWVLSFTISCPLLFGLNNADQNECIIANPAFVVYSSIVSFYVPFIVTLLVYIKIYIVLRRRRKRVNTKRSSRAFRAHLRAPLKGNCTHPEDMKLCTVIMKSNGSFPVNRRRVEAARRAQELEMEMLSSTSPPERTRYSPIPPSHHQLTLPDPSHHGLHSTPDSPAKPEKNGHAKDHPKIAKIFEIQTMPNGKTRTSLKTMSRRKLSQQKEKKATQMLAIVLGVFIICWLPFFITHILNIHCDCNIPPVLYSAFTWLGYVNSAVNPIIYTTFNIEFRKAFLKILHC
smiles,measurement,setting,value
C/C=C1\[C@H]2C=C(C)C[C@]1(N)c1ccc(=O)[nH]c1C2,Potency,[1],inactive
same,Potency,[2],inactive
same,Potency,[3],inactive
same,Potency,[4],inactive
same,Potency,[5],inactive
same,Potency,[6],inactive
same,Potency,[7],inactive
same,Potency,[8],inactive
same,Potency,[9],inactive
same,Potency,[10],inactive
same,Potency,[11],inactive
same,Potency,[12],inactive
same,Potency,[13],inactive
same,Potency,[14],inactive
same,Potency,[15],inactive
same,Potency,[16],inactive
NC(Cc1ccc(F)cc1)C(=O)O (stereo not drawn),"activity change, negative = cytotoxicity",[1],2.68% [at 8.39 µM]
same,activity change,[2],"-0.388% [at 5.22 µM, stronger effect = higher value]"
same,activation,[3],2.03% [at 6.97 µM]
same,activation,[4],-0.478% [at 5.23 µM]
same,activation,[5],4.13% [at 5.99 µM]
same,activation,[6],1.09% [at 5.99 µM]
same,"activity change, negative = cytotoxicity",[7],3.36% [at 5.99 µM]
same,"activity change, negative = cytotoxicity",[8],9.8% [at 5.99 µM]
same,"activity change, negative = cytotoxicity",[9],-3.36% [at 5.99 µM]
same,activation,[10],1.84% [at 5.99 µM]
same,activation,[11],-1.9% [at 8.39 µM]
same,"activity change, negative = inhibition",[12],-1.08% [at 8.39 µM]
same,"activity change, negative = inhibition",[13],-3.88% [at 8.39 µM]
same,activation,[14],-31.2% [at 8.39 µM]
same,activation,[15],1.24% [at 8.39 µM]
same,"activity change, negative = inhibition",[16],11.6% [at 8.38 µM]
CNCCC(Oc1ccc(C(F)(F)F)cc1)c1ccccc1 (stereo not drawn),Potency,[1],26.9 µM (active)
same,Potency,[2],38.4 µM (active)
same,Potency,[3],inactive
same,Potency,[4],inactive
same,Potency,[5],inactive
same,Potency,[6],inactive
same,Potency,[7],inactive
same,Potency,[8],inactive
same,Potency,[9],inactive
same,Potency,[10],inactive
same,Potency,[11],inactive
same,Potency,[12],inactive
same,Potency,[13],inactive
same,Potency,[15],inactive
same,Potency,[16],inactive
CC(=O)OCC=C(C)C,Potency,[1],inactive
same,Potency,[2],inactive
same,Potency,[3],inactive
same,Potency,[4],inactive
same,Potency,[5],inactive
same,Potency,[6],inactive
same,Potency,[7],inactive
same,Potency,[8],inactive
same,Potency,[9],inactive
same,Potency,[17],inactive
same,Potency,[18],inactive
same,Potency,[19],inactive
same,Potency,[20],inactive
same,Potency,[11],inactive
same,Potency,[12],inactive
same,Potency,[13],inactive
same,Potency,[14],inactive
same,Potency,[15],inactive
same,Potency,[16],inactive
O=C(Nc1ccc(C(=O)O)c(O)c1)c1ccccc1,Potency,[1],inactive
same,Potency,[2],inactive
same,Potency,[3],inactive
same,Potency,[4],inactive
same,Potency,[5],inactive
same,Potency,[6],inactive
same,Potency,[7],inactive
same,Potency,[8],inactive
same,Potency,[9],inactive
same,Potency,[10],inactive
same,Potency,[18],inactive
same,Potency,[19],inactive
same,Potency,[20],inactive
same,Potency,[11],inactive
same,Potency,[12],inactive
same,Potency,[13],inactive
same,Potency,[14],inactive
same,Potency,[15],inactive
CC(C)C1=CC2=CC[C@@H]3[C@](C)(CCC[C@@]3(C)C(=O)O)[C@H]2CC1,Potency,[1],inactive
same,Potency,[2],inactive
same,Potency,[3],inactive
same,Potency,[4],inactive
same,Potency,[5],inactive
same,Potency,[6],inactive
same,Potency,[7],inactive
same,Potency,[8],inactive
same,Potency,[9],inactive
same,Potency,[17],inactive
same,Potency,[18],inactive
same,Potency,[19],inactive
same,Potency,[20],inactive
same,Potency,[13],inactive
same,Potency,[15],inactive
same,Potency,[16],inactive
C[C@H]1[C@H](NC(=O)/C(=N/OC(C)(C)C(=O)O)c2csc(N)n2)C(=O)N1S(=O)(=O)O (stereo in doubt),Potency,[1],inactive
same,Potency,[2],inactive
same,Potency,[3],inactive
same,Potency,[4],inactive
same,Potency,[5],inactive
same,Potency,[6],inactive
same,Potency,[7],inactive
same,Potency,[8],inactive
same,Potency,[9],inactive
same,Potency,[10],inactive
same,Potency,[11],inactive
same,Potency,[12],inactive
same,Potency,[13],inactive
same,Potency,[15],inactive
same,Potency,[16],inactive
Cc1cc(O)c(Cl)c(C)c1Cl,Potency,[1],inactive
same,Potency,[2],inactive
same,Potency,[3],inactive
same,Potency,[4],inactive
same,Potency,[5],inactive
same,Potency,[6],inactive
same,Potency,[7],inactive
same,Potency,[8],inactive
same,Potency,[9],inactive
same,Potency,[10],inactive
same,Potency,[18],inactive
same,Potency,[19],inactive
same,Potency,[20],inactive
same,Potency,[11],inactive
same,Potency,[13],inactive
same,Potency,[14],inactive
same,Potency,[15],inactive
same,Potency,[16],inactive
